Here are results for 29 compounds from PubChem BioAssay (EPA / NIEHS).

Read-out in test [1]: Monokine induced gamma interferon (MIG), CXCL9 (gene 4283)
Briefly: BSK_SAg_MIG: BioMAP Diversity Plus: SAg Assay for Monokine induced gamma interferon (MIG) Biomarker Activity (AID 2283092). The following applies: primary human HUVEC with PBMC; actives raise or lower the signal. In a few lines:
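ELISA readout of MIG/CXCL9; primary human umbilical vein endothelial cells co-cultured with peripheral blood mononuclear cells; 24 h post-dose; gain/loss fit vs DMSO baseline.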

Test [2] can be described thus: BSK_SAg_PBMCCytotoxicity: PBMC Cytotoxicity Assessment in the BioMAP Diversity Plus: SAg Assay (AID 2283093).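 Further: PBMC viability measured as Alamar Blue reduction fluorescence at 546/580 nm; fitted both ways against DMSO so a hit may be loss or gain of signal.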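 On AC50: PBMC superantigen activated with SEB plus TSST-1 one hour after compound addition.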 The conditions noted are these: primary human HUVEC with PBMC. In a few lines: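 Alamar Blue reduction (6 h, ex/em 546/580 nm) read after 90 h culture of PBMC pre-dosed 1 h then stimulated with SEB plus TSST-1, 20 ng/mL each. Gain or loss of signal fitted relative to DMSO.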

Read-out in test [3]: Interleukin-8 (IL8), CXCL8 (gene 3576)
The test is described as follows: BSK_SAg_IL8: BioMAP Diversity Plus: SAg Assay for Interleukin-8 (IL8) Biomarker Activity (AID 2283094). The conditions noted are these: primary human HUVEC with PBMC; actives raise or lower the signal. Put shortly: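 HUVEC/PBMC co-culture, 24 h post-dose; IL-8 by ELISA. Gain or loss of signal fitted bidirectionally vs DMSO baseline.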

Test [4] is described as follows: BSK_SAg_Proliferation: Cell Proliferation Assessment in the BioMAP Diversity Plus: SAg Assay (AID 2283095).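 Further: relative cell number as total protein by SRB absorbance in sub-confluent culture.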 The conditions noted are these: primary human HUVEC with PBMC. Put shortly: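 HUVEC/PBMC co-culture, 96-well. TCA-fixed (10%), 0.1% SRB stain, A560 at 96 h. Protein content used as viability readout; bidirectional fitting vs DMSO control.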
The nature of test [5]: BSK_SAg_SRB: Viability Assessment in the BioMAP Diversity Plus: SAg Assay (AID 2283096).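 Further: cells read one day after compound addition; hits may be either gain or loss of signal compared with DMSO.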 The conditions noted are these: primary human HUVEC with PBMC. Put shortly: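 SRB absorbance at 560 nm served as the viability read-out. Cells (HUVEC plus peripheral blood mononuclear cells) were TCA-fixed and stained 24 h post-dosing; activity fitted in both directions against DMSO controls.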

Test [6] addresses human CYP19A1, CYP19A1 (gene 1588) (UniProt P11511). Briefly: NVS_ADME_hCYP19A1: NovaScreen (NVS) CYP450-related Enzyme Activity (ADME) Assay for human CYP19A1 (AID 2283098; active means hit-call score of the fitted dose curve at least 0.9, where 1 is the maximum;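 on AC50: potency for inhibitors seen as loss of fluorescent enzyme signal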). In a few lines:
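Primary testing was in duplicate at a single 10 uM concentration, with actives followed up in concentration-response series. Fluorescence read-out of recombinant enzyme activity at 0.5 h, cell-free. Acetonitrile was the negative-control baseline.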

Test [7] addresses human CYP2A6, CYP2A6 (gene 1548) (UniProt P11509). Briefly: NVS_ADME_hCYP2A6: NovaScreen (NVS) CYP450-related Enzyme Activity (ADME) Assay for human CYP2A6 (AID 2283099; active means hit-call score of the fitted dose curve at least 0.9, where 1 is the maximum). In a few lines:
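Insect-cell-expressed human CYP2A6 enzyme activity measured by fluorescence intensity 0.5 hour post-dosing. Compounds screened at 10 uM in duplicate, then hits tested singly in concentration series (max 20 uM); acetonitrile baseline.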

Test [8] addresses human CYP1A1, CYP1A1 (gene 1543) (UniProt P04798). Briefly: NVS_ADME_hCYP1A1: NovaScreen (NVS) CYP450-related Enzyme Activity (ADME) Assay for human CYP1A1 (AID 2283100; active means hit-call score of the fitted dose curve at least 0.9, where 1 is the maximum). Put shortly:
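Read-out: fluorescence intensity from enzymatic turnover of substrate by recombinant CYP1A1, loss of signal indicating inhibition. Incubation 1 h post-dose. Primary single-point 10 uM in duplicate; actives rerun singly with top concentration 20 uM.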

The target of test [9] is human CYP2B6, CYP2B6 (gene 1555) (UniProt P20813). Briefly: NVS_ADME_hCYP2B6: NovaScreen (NVS) CYP450-related Enzyme Activity (ADME) Assay for human CYP2B6 (AID 2283101; active means hit-call score of the fitted dose curve at least 0.9, where 1 is the maximum). In a few lines:
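Fluorescence-based enzyme activity of recombinant human CYP2B6, measured 1 h post-dose against acetonitrile vehicle baseline. Screened at a single concentration of 10 uM in duplicate before concentration-response follow-up.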

The target of test [10] is human CYP1A2, CYP1A2 (gene 1544) (UniProt P05177). The test is described as follows: NVS_ADME_hCYP1A2: NovaScreen (NVS) CYP450-related Enzyme Activity (ADME) Assay for human CYP1A2 (AID 2283102; active means hit-call score of the fitted dose curve at least 0.9, where 1 is the maximum;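 further: potency for inhibition since loss of fluorescence marks reduced CYP1A2 activity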). In a few lines:
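Fluorescence-intensity enzyme activity read-out, taken 0.5 h post-dosing, using insect-cell-derived recombinant CYP1A2 and specific fluorescent substrate. Acetonitrile served as negative control/baseline. Single-concentration duplicate screen at 10 uM, then concentration-response follow-up.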

Each structure is given as a SMILES string. Where “and” joins values, the source holds several entries; their conditions need not be identical. Equal values may be shown once. Records with an inconclusive call do not appear. Where a structure was tested more than once in an assay, its records may differ in their call. Calls of active or inactive are those of the source. How the source made its calls, unless noted: active means hit-call score of the fitted dose curve at least 0.9, where 1 is the maximum; inactive means score below 0.9.

human CYP19A1, CYP19A1 (gene 1588), sequence (P11511 whole entry, looked up): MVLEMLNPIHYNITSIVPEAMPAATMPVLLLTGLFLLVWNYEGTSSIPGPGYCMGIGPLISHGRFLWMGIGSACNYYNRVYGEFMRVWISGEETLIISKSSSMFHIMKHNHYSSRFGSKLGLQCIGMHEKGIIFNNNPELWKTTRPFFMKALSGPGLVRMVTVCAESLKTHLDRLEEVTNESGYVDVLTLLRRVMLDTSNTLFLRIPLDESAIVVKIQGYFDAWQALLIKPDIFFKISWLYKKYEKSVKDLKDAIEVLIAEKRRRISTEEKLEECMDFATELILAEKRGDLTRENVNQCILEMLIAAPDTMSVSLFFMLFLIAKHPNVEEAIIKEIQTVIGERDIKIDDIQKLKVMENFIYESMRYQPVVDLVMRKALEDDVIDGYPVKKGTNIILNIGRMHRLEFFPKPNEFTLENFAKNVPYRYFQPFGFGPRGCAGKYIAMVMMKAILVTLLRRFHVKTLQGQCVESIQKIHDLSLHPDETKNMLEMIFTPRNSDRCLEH
human CYP1A1, CYP1A1 (gene 1543), sequence (P04798 whole entry, looked up): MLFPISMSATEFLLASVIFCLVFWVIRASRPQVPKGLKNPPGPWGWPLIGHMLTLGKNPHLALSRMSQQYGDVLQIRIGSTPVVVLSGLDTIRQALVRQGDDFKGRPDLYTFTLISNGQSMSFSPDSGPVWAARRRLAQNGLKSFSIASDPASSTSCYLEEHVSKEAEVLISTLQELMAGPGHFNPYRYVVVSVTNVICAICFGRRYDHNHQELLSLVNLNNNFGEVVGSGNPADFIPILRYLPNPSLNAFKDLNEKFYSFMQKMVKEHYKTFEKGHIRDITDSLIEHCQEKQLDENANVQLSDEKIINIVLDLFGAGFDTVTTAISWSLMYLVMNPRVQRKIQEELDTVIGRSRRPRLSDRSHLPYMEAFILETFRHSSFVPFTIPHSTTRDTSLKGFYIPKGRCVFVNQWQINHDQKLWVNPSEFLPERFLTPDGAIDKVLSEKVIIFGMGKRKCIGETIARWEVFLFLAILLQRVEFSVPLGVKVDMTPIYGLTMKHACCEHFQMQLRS
human CYP2A6, CYP2A6 (gene 1548), sequence (P11509 whole entry, looked up): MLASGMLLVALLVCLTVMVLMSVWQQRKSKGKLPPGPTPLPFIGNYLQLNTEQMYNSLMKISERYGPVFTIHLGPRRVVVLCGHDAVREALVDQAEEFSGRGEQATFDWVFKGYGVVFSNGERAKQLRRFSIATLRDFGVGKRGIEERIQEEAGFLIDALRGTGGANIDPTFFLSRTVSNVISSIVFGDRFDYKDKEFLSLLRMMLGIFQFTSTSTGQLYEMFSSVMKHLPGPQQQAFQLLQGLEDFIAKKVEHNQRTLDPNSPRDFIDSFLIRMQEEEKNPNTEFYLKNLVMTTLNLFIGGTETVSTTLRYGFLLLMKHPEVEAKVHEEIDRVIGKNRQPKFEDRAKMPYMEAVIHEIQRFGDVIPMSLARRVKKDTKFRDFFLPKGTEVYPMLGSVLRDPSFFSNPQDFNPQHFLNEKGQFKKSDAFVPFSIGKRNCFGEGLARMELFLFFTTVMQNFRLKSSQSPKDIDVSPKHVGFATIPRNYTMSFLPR
human CYP1A2, CYP1A2 (gene 1544), sequence (P05177 whole entry, looked up): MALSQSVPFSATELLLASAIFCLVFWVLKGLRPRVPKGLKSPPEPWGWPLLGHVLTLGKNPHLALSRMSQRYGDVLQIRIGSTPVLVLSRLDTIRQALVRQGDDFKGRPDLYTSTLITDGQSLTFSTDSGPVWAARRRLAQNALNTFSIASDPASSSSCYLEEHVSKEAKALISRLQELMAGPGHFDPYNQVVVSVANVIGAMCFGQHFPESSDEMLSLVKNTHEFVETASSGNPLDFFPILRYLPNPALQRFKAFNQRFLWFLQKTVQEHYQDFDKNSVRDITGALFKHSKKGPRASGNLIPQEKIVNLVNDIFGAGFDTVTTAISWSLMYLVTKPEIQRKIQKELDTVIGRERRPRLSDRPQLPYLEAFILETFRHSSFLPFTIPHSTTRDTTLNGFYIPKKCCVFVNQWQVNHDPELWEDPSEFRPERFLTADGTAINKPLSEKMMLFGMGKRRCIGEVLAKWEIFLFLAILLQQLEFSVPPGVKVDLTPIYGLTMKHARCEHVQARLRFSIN
human CYP2B6, CYP2B6 (gene 1555), sequence (P20813 whole entry, looked up): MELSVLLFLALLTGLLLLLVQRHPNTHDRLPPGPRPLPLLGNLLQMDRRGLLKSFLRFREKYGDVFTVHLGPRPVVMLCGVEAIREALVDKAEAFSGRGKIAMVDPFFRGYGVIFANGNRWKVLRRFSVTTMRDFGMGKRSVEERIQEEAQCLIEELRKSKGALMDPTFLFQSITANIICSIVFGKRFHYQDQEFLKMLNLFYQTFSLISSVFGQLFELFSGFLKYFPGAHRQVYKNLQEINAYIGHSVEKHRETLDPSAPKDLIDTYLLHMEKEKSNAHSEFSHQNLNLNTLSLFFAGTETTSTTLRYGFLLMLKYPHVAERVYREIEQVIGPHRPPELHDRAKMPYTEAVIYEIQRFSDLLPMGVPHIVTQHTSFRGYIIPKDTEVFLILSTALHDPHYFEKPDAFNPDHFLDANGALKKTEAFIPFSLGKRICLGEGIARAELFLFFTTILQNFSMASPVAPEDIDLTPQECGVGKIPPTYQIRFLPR

In the case of `CC(C)(C)c1ccc(O)c(C(C)(C)C)c1`, the AC50 in [1] was 28.7 µM (active); in test [2], 12.9 µM (active); in [3], 20 µM (active); in [4], 10.8 µM (active); in [5], 16.6 µM (active).

As for `CC(=O)CC(C)(C)O`, the outcome in test [1], in test [2], in test [3] and in [5] was inactive.

Take `COCC(C)OCC(C)O` (stereo not given): the result in test [1], in [2], in test [3], in test [5] and in test [6] was inactive.

Turning to `Cc1cc(C)c(O)c(C)c1`, the outcome in [1], in test [2], in test [3] and in test [5] was inactive.

In the case of `CC(=O)NC1(c2cccc(F)c2)CCN(CC[C@@]2(c3ccc(Cl)c(Cl)c3)CN(c3ccccc3)C(=O)CO2)CC1`, the result in [1], in test [7] and in test [8] was inactive. Also, the figures for the AC50 in [2], in test [3] and in test [5] were 24.7 µM (active), 6.76 µM (active) and 24.6 µM (active), respectively.

`COc1ccc([N+](=O)[O-])cc1N`: the outcome in test [1], in [2], in [3], in [5] and in [9] was inactive. Besides, in [7], the AC50 is 5.77 µM (active).

Regarding `OCCC(F)(F)C(F)(F)C(F)(F)C(F)(F)C(F)(F)C(F)(F)C(F)(F)C(F)(F)F`, the concentration at half-maximal activity (AC50) in test [1] is 46.3 µM (active) and 43.8 µM (active); in test [2] it was 23.4 µM (active) and 10 µM (active) and 10.8 µM (active); in test [5] it was 17.2 µM (active) and 21.1 µM (active). The result in test [1] and in test [5] was inactive.

On to `CCC(=C(c1ccc(O)cc1)c1ccc(OCCN(C)C)cc1)c1ccccc1`, for which the half-maximal activity concentration (AC50) is 13.2 µM (active) in test [1]; 7.32 µM (active) in [2]; 10.2 µM (active) in [3]; 5.91 µM (active) in test [4]; 8.31 µM (active) in [5].

Take `OCCC(F)(F)C(F)(F)C(F)(F)C(F)(F)C(F)(F)C(F)(F)F`: the AC50 in [1] was 53.2 µM (active); in test [2], 47.7 µM (active) and 55.7 µM (active); in test [4] it was 49.8 µM (active) and 50.9 µM (active); in test [5], 53.1 µM (active). Besides, the outcome in [1], in test [2], in [4] and in test [5] was inactive.

Regarding `COCC(C)O` (stereo not given), the result in [1], in [2], in test [3] and in test [5] was inactive.

Take `OC1CCC(C2CCCCC2)CC1` (stereo not given): the result in test [1], in test [2], in test [3], in test [4] and in test [5] was inactive.

As for `CC[C@H](c1ccc(O)cc1)[C@@H](CC)c1ccc(O)cc1`, the AC50 in test [1] was 32.6 µM (active); in test [2] it was 31.1 µM (active); in test [3], 20.2 µM (active); in test [5], 31.4 µM (active); in test [6], 1.77 µM (active).

With `O=C(OCCOCCOC(=O)c1ccccc1)c1ccccc1`, the result in test [1], in [2], in test [3], in test [5] and in test [8] was inactive. The AC50 in test [10] is 1.71 µM (active).

In the case of `CC(O)CO` (stereo not given), the result in [1], in test [2], in test [3], in test [4] and in test [5] was inactive.

Take `CCc1nn(C2CCCCC2)c2cc(C3(C#N)CCC(C(=O)O)CC3)ccc12` (stereo not given): the concentration at half-maximal activity (AC50) in [1] is 28 µM (active); in test [3] it was 2.73 µM (active); in test [5], 11.5 µM (active). The outcome in test [2] was inactive.

In the case of `NC(=O)N1C(=O)C(C(=O)c2cc(Cl)cs2)c2cc(F)c(Cl)cc21` (stereo not given), the outcome in [1], in [2] and in test [3] was inactive. Also, the half-maximal activity concentration (AC50) in [5] was 20 µM (active).

Consider `OC1CCCCC1`, for which the outcome in test [1], in [2], in [3] and in test [5] was inactive.

With `c1ccc2c(c1)ccc1ccccc12`, the result in test [1], in test [2], in test [3], in [4] and in [5] was inactive.

With `ClC1=C(Cl)C(Cl)(Cl)C(Cl)=C1Cl`, the AC50 in test [1] is 13.8 µM (active); in test [2], 10.4 µM (active); in [3] it was 10.4 µM (active); in test [5], 9.48 µM (active).

For `CCCCCCCCOC(=O)CCCCCCCCC(=O)OCCCCCCCC`, the result in test [1], in test [2], in test [3] and in [5] was inactive.

Take `CC(C)(C)CC(C)(C)c1ccc(O)c(-n2nc3ccccc3n2)c1`: the result in test [1], in test [2], in test [3], in test [4] and in test [5] was inactive.

In the case of `CCCCC(CC)COC(=O)CCCCC(=O)OCC(CC)CCCC` (stereo not given), the result in test [1], in [2], in test [4] and in test [5] was inactive.

For the compound `CCCCCCCCCCCCCCCS(=O)(=O)Oc1ccccc1`, the result in test [1], in [3] and in test [5] was inactive. For the same compound, in test [2], the AC50 was 5.98 µM (active).

In the case of `O=C(O)c1ccccc1C(c1ccc(O)cc1)c1ccc(O)cc1`, the outcome in test [1], in [2], in test [3], in test [5] and in test [6] was inactive.

Regarding `CCN(CC)CCNc1ccc(CNC=O)c2sc3ccc(OC)cc3c(=O)c12`, the AC50 in test [1] was 36.4 µM (active); in test [2] it was 12.9 µM (active); in test [3], 20 µM (active); in [5] it was 17.8 µM (active); in [8], 6.62 µM (active); in test [10] it was 7.1 µM (active). Besides, the compound was called inactive in test [7].

On to `CCC(C)(C)C1CCC(O)CC1` (stereo not given), for which the result in [1], in test [2], in [3] and in test [5] was inactive.

On to `NC(=O)N(O)[C@@H]1C=C[C@H](Oc2cccc(Oc3ccc(F)cc3)c2)C1`, for which the result in test [1], in test [2], in [3] and in test [5] was inactive.

`NCC(F)(F)C(F)(F)C(F)(F)C(F)(F)C(F)(F)C(F)(F)C(F)(F)F`: the outcome in [1], in test [2], in [3] and in [5] was inactive. Besides, the AC50 in [2] is 47.2 µM (active).

Turning to `N#C[C@@H]1CC(F)(F)CN1C(=O)CNC1CC2CCC(C1)N2c1ncccn1` (stereo not given in full), the result in test [1] was inactive. Further, the AC50 in test [2] is 8.08 µM (active); in test [3] it was 7.82 µM (active); in test [5], 5.45 µM (active).

By AC50 is commonly meant the concentration at which the activity in the assay is half-maximal.
